Hits are enriched below; roughly 19% of the tested compounds scored in any of these assays.
Cycloheximide cs – Cycloheximide Counterscreen for Small Molecule Inhibitors of Shiga Toxin | cell reporter, cycloheximide protein synthesis inhibition counterscreen | max response, % | hit rate 12% among 300,000; in the data active = max response mostly above about 13%, no sharp cut-off; inactive = mostly below about 14%; also: read at 38.3 µM for the half of the compounds with a filed dose; 0% is about no effect
Shiga inhibitor – A qHTS for Small Molecule Inhibitors of Shiga Toxin | Vero cells, Shiga toxin protein synthesis inhibition reporter | inhibition, % at 38.7 µM | hit rate 9.2% among 290,000 | AID 2315, 2010; in the data active = inhibition mostly above about 28%, no sharp cut-off; inactive = mostly below about 43%; also: 0% is about no effect
Pf growth 96h – Primary qHTS for delayed death inhibitors of the malarial parasite plastid, 96 hour incubation. Potency, µM (doses to about 28.7 µM), without a hit: at the highest dose activity change, negative = inhibition, most hits filed as inhibitors. hit rate 6.9% among 320,000. P. falciparum luciferase reporter growth, 96 h; also: potency is read from the fitted curve at half-maximal effect; % is scaled to controls: 0 for no effect and ±100 for the full control effect
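Parasite growth measured via integrated firefly luciferase reporter in P. falciparum. Infected erythrocytes at 2% hematocrit, 0.05% parasitemia final were treated 96 hours at 37 C under 5% CO2, and luminescence was read.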
Pf growth 48h – Primary qHTS for delayed death inhibitors of the malarial parasite plastid, 48 hour incubation | P. falciparum luciferase growth in erythrocytes, 48 h | Potency, µM (titrated, usually from 28.7 µM), inactives show top-dose activity change, negative = inhibition, actives largely listed as inhibitors | hit rate 5.9% among 310,000 | AID 504832, 2011; also: potency is read from the fitted curve at half-maximal effect; % is scaled to controls: 0 for no effect and ±100 for the full control effect
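Erythrocytes infected with P. falciparum carrying an integrated firefly luciferase reporter (2% hematocrit, 0.1% parasitemia final) were exposed to compounds in RPMI 1640 with 0.5% Albumax at 37 C, 5% CO2. Growth inhibition was scored as reduced luminescence.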
Lassa entry inh – qHTS for Inhibitors of binding or entry into cells for Lassa Virus. hit rate 1.2% among 300,000. Lassa virus pseudotype entry inhibition, cell reporter. Potency, µM (doses to about 37.9 µM), for inactives: at the highest dose activity change, negative = inhibition, actives largely listed as inhibitors; calls by dose curve; tested in HEK293 cells; also: potency is read from the fitted curve at half-maximal effect; % is scaled to controls: 0 for no effect and ±100 for the full control effect; nearly all actives have a fitted effect of over 50% in size
Marburg entry inh – qHTS for inhibitors of binding or entry into cells for Marburg Virus | Potency, µM (titrated, usually from 37.8 µM), inactives show at the top dose activity change, negative = inhibition, hits mostly inhibitors | AID 540276, 2011 | hit rate 1.8% among 300,000 | Marburg virus pseudotyped entry inhibition, cell reporter; calls by dose curve; tested in HEK293 cells; also: potency is read from the fitted curve at half-maximal effect; % is scaled to controls: 0 for no effect and ±100 for the full control effect
The depositor's hits bear a star; i = inactive; ? = inconclusive; . = no result shown; + = active, no number; [ ] = dose if it differs, or a comment. Unless noted, calls follow the shape of the dose curve; as a rule, active = well fitted inhibition curve with a large enough effect; inconclusive = small, poorly fitted or top-dose-only effect, or another doubt; inactive = no such curve, though single readings can be large or run the other way.

SMILES | Cycloheximide cs | Shiga inhibitor | Pf growth 96h | Pf growth 48h | Lassa entry inh | Marburg entry inh
Cc1ccc(CNC(=O)C(NS(=O)(=O)c2cccc3nsnc23)C(C)C)cc1 (stereo unspecified) | 2 | -6 | 11% | 14% | . | .
Cc1ccccc1-c1nc(-c2cccnc2)no1 | 28* | 83* | ? | 198% | ? | 10%
CCCCN1CN(Cc2ccccc2)CNC1=S | -3 | -2 | 9.3µM* | -20% | -1% | 13%
Cc1cc(C)c2c(N)c(C(=O)NCC3CCCCC3)sc2n1 | 35* | 130* | . | 4% | 2% | ?
CN(CC(=O)Nc1ccc(F)cc1)C(=O)CCc1ccccc1 | 5 | -4 | 19% | 1% | 10% | -2%[46.1 µM]
Oc1c(Br)cc(/C=N/Nc2ccc(Cl)nn2)cc1Br | 12 | 15 | 1µM* | 0.52µM* | 0% | 9%
CCc1ccc(NC(=O)[C@H](C)NC(=O)C2CCN(C(=O)[C@@H](N)Cc3ccccc3)CC2)cc1 | 16* | 23* | 61% | 26% | . | .
CNC(=O)/C(=C\c1ccco1)NC(=O)c1ccco1 | 2 | -24 | 0% | 9.3µM* | -16% | 6%
CCC(=O)c1ccc(OCC(O)CN2CCN(c3ccccn3)CC2)cc1 (stereo unspecified) | -3 | . | ? | ? | -26%[46.1 µM] | ?
CC(=O)Nc1ccc(C(=O)NNC(=O)c2cccs2)cc1 | 8 | -12 | ? | 33% | 4% | 11%[46.1 µM]
CCc1ccccc1NC(=O)c1ccc2nc(N3CCOCC3)sc2c1 | 0 | -1 | 34% | -7% | . | .
CCN(CC)S(=O)(=O)c1ccc(C(=O)NNC(=O)c2cccs2)cc1 | 3 | 10 | 0.15µM* | 0% | 2% | 23%
Cn1c(CCNC(=O)c2ccco2)nc2ccccc21 | . | . | ? | 26% | 9% | 8%
Cc1noc(C)c1C(=O)Nc1nc(-c2cccs2)cs1 | . | . | 107% | 109% | . | .
Cc1nc(NC(=O)C2CC2)sc1C(=O)Nc1ccccc1 | -1 | 22 | ? | -6% | -11% | -6%
CC(=O)Nc1ccc(NC(=O)C(C)Sc2nc3nc(C)cc(C)n3n2)cc1 (stereo unspecified) | . | . | -13% | -16% | -3% | ?
O=C(CSc1nncs1)N1c2ccccc2Sc2ccccc21 | -4 | -23 | . | 13µM* | -3% | 2%
O=C(CSc1nnc(CNC(=O)c2c(F)cccc2F)o1)NCc1ccccc1 | 1 | -4 | 5% | -1% | -2% | 2%
Cc1cc(Br)ccc1SCC(=O)NCC(c1ccco1)N1CCCCC1 (stereo unspecified) | . | . | ? | ? | -18% | ?
COc1ccc(S(=O)(=O)NCCc2ccccc2)cc1 | 12 | 16 | -7% | . | 4% | 14%
COC(=O)c1ccc(S(=O)(=O)N(C2CCCCC2)C2CCCCC2)n1C | -1 | -4 | ? | 10µM* | . | .
Cc1ccc2nc(NC(=O)COC(=O)c3ccco3)sc2c1 | 34* | 86* | 2% | 43% | ? | -12%
Cc1ccc(-c2ccc(=O)[nH]n2)cc1 | -1 | -3 | -30% | -4% | . | .
Nn1c(COc2ccccc2)nnc1SC(F)F | 6 | -15 | . | 1% | -29%[14.3 µM] | -2%
O=C(c1ccc(F)cc1)N1CCCC(c2nc(-c3ccncc3)no2)C1 (stereo unspecified) | . | . | 21% | 5% | . | .
SMILES | Cycloheximide cs | Shiga inhibitor | Pf growth 96h | Pf growth 48h | Lassa entry inh | Marburg entry inh
O=C(Nc1cccc(F)c1)c1cc(S(=O)(=O)N2CCC(C(=O)O)CC2)ccc1F | 0 | -26 | ? | 20% | -19% | 4%
COc1ccc(C(=O)N2CCOCC2)cc1S(=O)(=O)N1CCCc2ccccc21 | 2 | -1 | 19% | -15% | . | .
CCCCOC(=O)CSc1nc2c(cc1C#N)C(=O)CC(C)(C)C2 | 47* | + | -7% | 15% | 19% | 3%[46.1 µM]
COc1ccc([N+](=O)[O-])cc1NC(=O)CSCc1ccccc1 | -5 | 5 | ? | 4% | -18% | -16%
COCc1c(C(=O)N/N=C\c2cccs2)nnn1-c1nonc1N | -1 | -4 | ? | 18% | -4%[46.1 µM] | -17%[46.1 µM]
CCN(CC)S(=O)(=O)c1cc([N+](=O)[O-])ccc1N1CCC(C(N)=O)CC1 | -2 | -6 | -24% | -21% | 7% | -1%[46.1 µM]
